# According to PubChem BioAssay (NCI):
# “And” between values parts separate entries of the source, which are not always exact repeats. Equal entries are not always repeated. About 83,000 compounds went through this panel and 20% of them were active in at least one assay; those are over-represented in the sample as a whole.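 Values shown are percent growth following 48 h exposure of cells in 96-well plates to a single concentration of compound; below 10 was considered active.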 The source made the active and inactive calls.
# Test system: HL-60(TB) leukemia
# Experiment: NCI-60 one-dose screen, 48 h (100 = growth as untreated, 0 = no growth, -100 = all killed)
# Conditions: 10 µM unless noted
row,Compound,growth
1,C=CCSc1n[nH]c(-c2cccs2)n1,111% (inactive)
2,COc1ccc(-c2ccc3cnc4sc(-c5ccc(OC)cc5)nc4c3n2)cc1,95.3% (inactive)
3,O=CC1(C2(C=O)c3ccccc3-c3ccccc32)c2ccccc2-c2ccccc21,-52.3% (active)
4,C/C(=N\NC(N)=S)c1nc2ccc(Cl)cc2[nH]1,29.5% (inactive)
5,Oc1c(C(c2ccc(F)cc2)N2CCCCC2)ccc2cncnc12 (centres undefined),-29.3% (active)
6,O=C(Nc1cccc(F)c1)c1cc(=O)[nH]c2cc(Br)ccc12,3.41% (active)
7,Cc1cc(Nc2ncnc3ccc(NC4=NC(C)(C)CO4)cc23)ccc1Oc1ccn2ncnc2c1,5.69% (active)
8,Nc1cc(N)c2cccnc2c1O,59.6% (inactive)
9,COc1cccc(/C=C/C(=O)c2cc3c(N)c(C(=O)Nc4ccccc4)sc3nc2C)c1,16.9% (inactive)
10,CC(=O)c1c(O)cc2c3c1OC(C)(C)C1CCC(C)(CC31)O2 (centres undefined),89.2% (inactive)
11,COc1ccc(-c2nc3sc(C)nn3c2-c2nc3cc(C)c(C)cc3[nH]2)cc1,112% (inactive)
12,COc1ccc(Cn2c(NCCN=C(N)N)nc(=O)n(Cc3ccc(F)cc3)c2=O)cc1,94.1% (inactive) and 96.9% (inactive)
13,COc1ccc(C2C=C(c3ccc(Cl)cc3)N=C3SC=CN32)cc1 (centres undefined),113% (inactive)
14,CC(=O)c1cc(C)c(OC(=O)c2ccccc2)c(C)c1,97.9% (inactive)
15,CCN1C(=O)N(c2ccccc2)C2NN=c3s/c(=C4\C(=O)N(C(C)C)c5ccccc54)c(=O)n3C21 (centres undefined),-16.1% (active)
16,CC(C)(C)c1cc(NC(=O)Nc2ccc(-c3cn4c(n3)sc3cc(OCCN5CCOCC5)ccc34)cc2)no1,18.7% (inactive) and 41% (inactive)
17,Cc1cc(C(c2ccccc2)c2ccccc2)ccc1NS(=O)(=O)c1ccccc1,78.5% (inactive)
18,COc1cc(-c2ccc(N=Nc3ccc4c(S(=O)(=O)O)ccc(N)c4c3O)c(OC)c2)ccc1N=Nc1ccc2c(S(=O)(=O)O)ccc(N)c2c1O,115% (inactive)
19,O=C1C=CC[C@H](/C=C/c2ccccc2)O1,13.5% (inactive) and -34.5% (active)
20,CC(=O)/C(=C\c1c(-c2ccccc2)[nH]c2ccccc12)S(=O)(=O)c1ccccc1,-68.4% (active)
21,C=CCSc1nnc(NC(=O)CCl)s1,91.5% (inactive)
22,COC(=O)c1nc(N)nc(C(=O)OC)c1C(=O)c1ccc(OC)cc1,115% (inactive) and 65.7% (inactive)
23,COc1cccc(-c2nn(-c3ccccc3)cc2-c2ccnc(NCCCNC(=O)c3ccc(F)cc3)c2)c1,19.3% (inactive)
24,CC1(C)CC[C@]2(C(N)=O)CC[C@]3(C)C(=CC[C@@H]4[C@@]5(C)C/C(=C/c6cccnc6)C(=O)C(C)(C)[C@@H]5CC[C@]43C)[C@@H]2C1,-24.7% [100 µM] (active)
